Compounds without any hit were thinned out: in the full panel of roughly 79,000, 15% have a hit. The source made the active and inactive calls. Cut-off read from the data, not from the text of the source: active = growth inhibition above about 70%; inactive = the rest.
How the values were obtained:
[1] = NCI Yeast Anticancer Drug Screen. Data for the rad52 strain (AID 147);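 note: 0% = growth of vehicle-treated control cultures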; details: S. cerevisiae rad52 mutant growth inhibition, active compounds read high
Procedure, shortened: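 Here a repair-compromised yeast strain receives each compound; its growth is then quantified and normalised to vehicle-only controls.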

[2] = NCI Yeast Anticancer Drug Screen. Data for the wt1 strain (AID 149);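 note: 0% = growth of vehicle-treated wt1 cultures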; details: S. cerevisiae wt1 strain (SPY 50644) growth inhibition, active compounds read high
Procedure, shortened: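 Each compound is tested on wt1 yeast and the loss of growth versus vehicle gives the inhibition value.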

[3] = NCI Yeast Anticancer Drug Screen. Data for the rad50EPP+ strain (AID 151);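 note: 0% = growth of vehicle-treated control cultures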; details: S. cerevisiae rad50 mutant strain, active compounds read high
Procedure, shortened: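 Read-out is yeast growth inhibition relative to vehicle; cells used were the rad50EPP+ strain.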

[4] = NCI Yeast Anticancer Drug Screen. Data for the mgt1 strain (AID 153); details: S. cerevisiae mgt1 mutant growth inhibition, active compounds read high
Procedure, shortened: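 Measured: inhibition of mgt1 yeast growth by compound, normalized to vehicle-treated cultures.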

[5] = NCI Yeast Anticancer Drug Screen. Data for the rad50 strain (AID 155);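 note: 0% = growth of vehicle-only cultures of the same strain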; details: S. cerevisiae rad50 strain growth inhibition, active compounds read high
Procedure, shortened: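 Vehicle-treated cultures provide the reference for the growth inhibition reported for compound-exposed, repair-deficient yeast.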

[6] = NCI Yeast Anticancer Drug Screen. Data for the mec2-1 strain (AID 157); details: S. cerevisiae mec2-1 strain, active compounds read high
Procedure, shortened: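 Using mec2-1 yeast: add compound, measure growth, express inhibition versus vehicle-treated cultures.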

[7] = NCI Yeast Anticancer Drug Screen. Data for the rad14 strain (AID 159);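 note: 0% = growth of vehicle-treated control cultures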; details: S. cerevisiae rad14 strain growth inhibition, active compounds read high
Procedure, shortened: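 Inhibition of growth is reported for a repair-deficient yeast mutant following compound treatment, calculated relative to cultures that received vehicle.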

[8] = NCI Yeast Anticancer Drug Screen. Data for the sgs1 mgt1 strain (AID 161);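 note: 0% = growth of cultures given vehicle only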; details: S. cerevisiae sgs1 mgt1 strain, active compounds read high
Procedure, shortened: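 Percent growth inhibition was derived by comparing compound-exposed mutant yeast with vehicle-exposed cultures. The strain carries alterations in DNA damage repair.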

[9] = NCI Yeast Anticancer Drug Screen. Data for the CLN2oe strain (AID 163);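 note: 0% = growth of vehicle-only control cultures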; details: S. cerevisiae CLN2oe strain, active compounds read high
Procedure, shortened: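 Whole-cell yeast growth assay. A strain engineered for altered cell-cycle control received compound, and inhibition relative to vehicle-treated cultures was recorded.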

[10] = NCI Yeast Anticancer Drug Screen. Data for the cln2 rad14 strain (AID 165);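 note: 0% = growth equal to vehicle treated cultures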; details: S. cerevisiae cln2 rad14 strain, active compounds read high
Procedure, shortened: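 Yeast strain cln2 rad14, bearing defects in cell cycle control and DNA repair, serves as the test system; values reflect growth inhibition compared with vehicle.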

[11] = NCI Yeast Anticancer Drug Screen. Data for the bub3 strain (AID 167); details: S. cerevisiae bub3 mutant strain, active compounds read high
Procedure, shortened: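 Mutant yeast screening strain plus compound; vehicle-treated cultures serve as the 0% inhibition reference.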

[12] = NCI Yeast Anticancer Drug Screen. Data for the wt2 strain (AID 169); details: S. cerevisiae wt2 strain growth inhibition, active compounds read high
Procedure, shortened: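 Treated yeast vs. vehicle-treated yeast: growth inhibition determined.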

[13] = NCI Yeast Anticancer Drug Screen. Data for the mlh1 strain (AID 171);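 note: 0% = growth of vehicle-treated control cultures of the same strain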; details: S. cerevisiae mlh1 strain growth inhibition, active compounds read high
Procedure, shortened: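 A yeast strain with a defined genetic lesion serves as the test organism. Cultures receive compound or vehicle, and growth is measured.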

[14] = NCI Yeast Anticancer Drug Screen. Data for the sgs1 strain (AID 173);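 note: 0% = growth of vehicle-only control cultures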; details: S. cerevisiae sgs1 mutant, active compounds read high
Procedure, shortened: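 A genetically defined yeast mutant is incubated with the test compound, and its growth is compared to that of the same strain given vehicle.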

[15] = NCI Yeast Anticancer Drug Screen. Data for the mlh1 rad18 strain (AID 175); details: S. cerevisiae mlh1 rad18 strain growth inhibition, active compounds read high
Procedure, shortened: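 Steps: expose repair-defective yeast to compound; measure growth; express inhibition against vehicle-treated controls.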

[16] = NCI Yeast Anticancer Drug Screen. Data for the rad18 strain (AID 177); details: S. cerevisiae rad18 mutant growth inhibition, active compounds read high
Procedure, shortened: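 Measured value is growth inhibition of a yeast strain bearing a DNA repair alteration, referenced to vehicle-treated cells.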

[17] = at 5.0 µM (retest, dose inferred, filed as 0.5)
[18] = at 50.0 µM (retest, dose inferred, filed as 5.0)

Measured: growth inhibition

C[N+]1(CCCl)CC[N+](C)(CCCl)CC1 (stereo unspecified)
active: [1]; at 100.0 µM 95% | [2]; at 100.0 µM 95% | [4]; at 100.0 µM 97% | [5]; [18] 95% | [5]; at 50.0 µM 97.2% | [5]; at 100.0 µM 96% | [6]; at 33.0 µM 81% | [6]; [18] 99% | [6]; at 50.0 µM 96.7% | [6]; at 100.0 µM 98% | [7]; at 100.0 µM 96% | [8]; [18] 98% | [8]; at 50.0 µM 96.1% | [9]; at 100.0 µM 95% | [10]; [18] 96% | [10]; at 50.0 µM 94.3% | [11]; [17] 78% | [11]; [18] 98% | [11]; at 50.0 µM 97% | [11]; at 100.0 µM 97% | [12]; at 100.0 µM 94% | [13]; at 100.0 µM 94% | [14]; at 100.0 µM 96% | [15]; [18] 97% | [15]; at 50.0 µM 97.6% | [16]; at 100.0 µM 97%
inactive: [1]; at 1.2 µM 0% | [1]; at 3.7 µM 3% | [1]; at 11.0 µM 5% | [1]; at 33.0 µM 36% | [2]; at 1.2 µM 0% | [2]; at 3.7 µM -1% | [2]; at 11.0 µM 1% | [2]; at 33.0 µM 14% | [3]; at 1.2 µM 0% | [3]; at 3.7 µM 0% | [3]; at 11.0 µM 2% | [3]; at 33.0 µM 7% | [3]; at 100.0 µM 56% | [4]; at 1.2 µM -2% | [4]; at 3.7 µM 1% | [4]; at 11.0 µM 3% | [4]; at 33.0 µM 29% | [5]; at 1.2 µM 1% | [5]; at 3.7 µM 2% | [5]; [17] 18% | [5]; at 11.0 µM 4% | [5]; at 33.0 µM 48% | [6]; at 1.2 µM -3% | [6]; at 3.7 µM -3% | [6]; [17] 21% | [6]; at 11.0 µM 2% | [7]; at 1.2 µM 1% | [7]; at 3.7 µM 3% | [7]; at 11.0 µM 7% | [7]; at 33.0 µM 56% | [8]; [17] 29% | [9]; at 1.2 µM -3% | [9]; at 3.7 µM -2% | [9]; at 11.0 µM 3% | [9]; at 33.0 µM 32% | [10]; [17] 2% | [11]; at 1.2 µM 1% | [11]; at 3.7 µM 1% | [11]; at 11.0 µM -5% | [11]; at 33.0 µM 29% | [12]; at 1.2 µM 0% | [12]; at 3.7 µM 0% | [12]; at 11.0 µM 1% | [12]; at 33.0 µM 14% | [13]; at 1.2 µM 0% | [13]; at 3.7 µM -1% | [13]; at 11.0 µM 0% | [13]; at 33.0 µM 13% | [14]; at 1.2 µM 0% | [14]; at 3.7 µM -1% | [14]; at 11.0 µM 1% | [14]; at 33.0 µM 34% | [15]; [17] 13% | [16]; at 1.2 µM -2% | [16]; at 3.7 µM -1% | [16]; at 11.0 µM 5% | [16]; at 33.0 µM 61%

COC(=O)C1=C(C(=O)OC)SC2(S1)C(C(=O)OC)=C(C(=O)OC)Sc1c2ssc1=O
inactive: [1]; at 1.2 µM 55% | [2]; at 1.2 µM 27% | [2]; at 3.7 µM 26% | [2]; at 11.0 µM 66% | [3]; at 1.2 µM 9% | [3]; at 3.7 µM 8% | [3]; at 11.0 µM 30% | [3]; at 33.0 µM 56% | [3]; at 100.0 µM 54% | [4]; at 1.2 µM 44% | [4]; at 3.7 µM 51% | [5]; at 1.2 µM 46% | [5]; [17] 13% | [6]; at 1.2 µM 16% | [6]; at 3.7 µM 17% | [6]; [17] 17% | [7]; at 1.2 µM 27% | [7]; at 3.7 µM 30% | [8]; [17] 26% | [9]; at 1.2 µM 14% | [9]; at 3.7 µM 26% | [11]; at 1.2 µM 23% | [11]; at 3.7 µM 32% | [11]; [17] 55% | [12]; at 1.2 µM 21% | [12]; at 3.7 µM 54% | [13]; at 1.2 µM 44% | [13]; at 3.7 µM 51% | [14]; at 1.2 µM 43% | [14]; at 3.7 µM 58% | [15]; [17] 26%
active: [1]; at 3.7 µM 72% | [1]; at 11.0 µM 93% | [1]; at 33.0 µM 98% | [1]; at 100.0 µM 89% | [2]; at 33.0 µM 99% | [2]; at 100.0 µM 94% | [4]; at 11.0 µM 88% | [4]; at 33.0 µM 99% | [4]; at 100.0 µM 92% | [5]; at 3.7 µM 73% | [5]; at 11.0 µM 93% | [5]; at 33.0 µM 98% | [5]; [18] 95% | [5]; at 50.0 µM 82.2% | [5]; at 100.0 µM 91% | [6]; at 11.0 µM 85% | [6]; at 33.0 µM 98% | [6]; [18] 95% | [6]; at 50.0 µM 86.2% | [6]; at 100.0 µM 88% | [7]; at 11.0 µM 80% | [7]; at 33.0 µM 99% | [7]; at 100.0 µM 92% | [8]; [18] 95% | [8]; at 50.0 µM 84.1% | [9]; at 11.0 µM 91% | [9]; at 33.0 µM 98% | [9]; at 100.0 µM 91% | [10]; [17] 70% | [10]; [18] 95% | [10]; at 50.0 µM 86.2% | [11]; at 11.0 µM 88% | [11]; at 33.0 µM 98% | [11]; [18] 94% | [11]; at 50.0 µM 78.8% | [11]; at 100.0 µM 91% | [12]; at 11.0 µM 99% | [12]; at 33.0 µM 96% | [12]; at 100.0 µM 89% | [13]; at 11.0 µM 88% | [13]; at 33.0 µM 99% | [13]; at 100.0 µM 92% | [14]; at 11.0 µM 87% | [14]; at 33.0 µM 99% | [14]; at 100.0 µM 93% | [15]; [18] 96% | [15]; at 50.0 µM 86.8%
